Tests used:
Assay in all cases: log2 ratio of Biotin-Ahx-Ub-VS probe labelling (compound/DMSO); higher = less target engagement, active = hit call of the paper (q ≤ 0.05, log2 ratio ≤ -1)
Conditions in all cases: treatment time: 3 h
[1] = compound: ClCC(=O)NC(C1CCCC1)c1cccs1
How it was run: (§1)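 Compound at 50 or 200 µM, or DMSO, was applied for 3 h in triplicate to HEK293T lysate (495 µg per sample, Tris/CHAPS/IGEPAL buffer with protease inhibitors), after which Biotin-Ahx-Ub-VS was added at 0.5 µM final for 1 h. The labelled DUBs were pulled down with NeutrAvidin, digested with LysC and trypsin, and run by diaPASEF LC-MS/MS. Ratios are averaged base-two logs of compound over DMSO from median-normalised label-free quantities by unpaired t-test, counting only proteins with at least 2 unique peptides.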

[2] = compound: CCC1N(CCc2sccc12)C(=O)CCl
How it was run: as §1

[3] = compound: CN1c2ccccc2C(CS1(=O)=O)NC(=O)CCl
How it was run: as §1

[4] = compound: Cl.ClCC(=O)N1CCc2ncncc2C1
How it was run: as §1

[5] = compound: Cl.Cn1ncc2C(CCCc12)NC(=O)CCl
How it was run: as §1

[6] = compound: ClCC(=O)NC1CCOc2ccccc12
How it was run: as §1

[7] = compound: ClCC(=O)NC1CCCc2ccccc12
How it was run: (§2)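 Each value is an average ratio of compound to vehicle, calculated by unpaired t-test. Lysate from HEK293T cells (495 µg per sample) was incubated in triplicate with compound over a concentration range or vehicle for 3 h and then with Biotin-Ahx-Ub-VS (0.5 µM final) for 1 h. Probe-labelled deubiquitinases were captured on NeutrAvidin, digested and run by diaPASEF LC-MS/MS, with Spectronaut label-free quantities normalised to the global median. Ratios are log2, and only proteins with at least two unique peptides were used.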

[8] = compound: ClCC(=O)N[C@@H]1CCCc2ccccc12
How it was run: as §2

[9] = compound: ClCC(=O)N[C@H]1CCCc2ccccc12
How it was run: as §2

[10] = compound: CCC1N(CCc2cc(OC)c(Cl)cc12)C(=O)CCl
How it was run: as §1

[11] = compound: CCCC1N(CCc2cc(OC)c(OC)cc12)C(=O)CCl
How it was run: as §1

[12] = compound: CN(Cc1cccc(Br)c1)C(=O)CCl
How it was run: as §1

[13] = compound: CN(Cc1cccc(OCc2ccccc2C)c1)C(=O)CCl
How it was run: as §1

[14] = compound: CN(Cc1ccccc1)C(=O)CCl
How it was run: as §1

[15] = compound: COc1ccc(CN(C)C(=O)CCl)cc1
How it was run: as §1

[16] = compound: COc1cccc(CN(CCCc2ccccc2)C(=O)CCl)c1
How it was run: as §1

[17] = compound: ClCC(=O)N1CCc2cc(Cl)c(Cl)cc2C1
How it was run: as §1

[18] = compound: ClCC(=O)N1CCc2nc(ncc2C1)-c1ccccc1
How it was run: as §1

[19] = compound: ClCC(=O)N1CCc2nocc2C1
How it was run: as §1

[20] = compound: ClCC(=O)N1CCc2scc(Br)c2C1
How it was run: as §1

Measured: log2 ratio of Biotin-Ahx-Ub-VS probe labelling

OTUB1 (UniProt Q96FW1)
Chain of UniProt Q96FW1 (Q96FW1 whole entry): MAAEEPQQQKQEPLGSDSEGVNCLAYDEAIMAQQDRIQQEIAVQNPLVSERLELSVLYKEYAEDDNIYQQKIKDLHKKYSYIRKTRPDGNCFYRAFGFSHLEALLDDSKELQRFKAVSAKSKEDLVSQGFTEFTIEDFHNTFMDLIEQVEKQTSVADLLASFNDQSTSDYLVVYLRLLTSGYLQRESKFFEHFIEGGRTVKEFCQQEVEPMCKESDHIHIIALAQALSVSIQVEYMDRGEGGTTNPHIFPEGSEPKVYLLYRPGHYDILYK
inactive: [1]; compound concentration: 200uM -0.00015

ALG13 (UniProt Q9NP73)
Chain of UniProt Q9NP73 (Q9NP73 whole entry): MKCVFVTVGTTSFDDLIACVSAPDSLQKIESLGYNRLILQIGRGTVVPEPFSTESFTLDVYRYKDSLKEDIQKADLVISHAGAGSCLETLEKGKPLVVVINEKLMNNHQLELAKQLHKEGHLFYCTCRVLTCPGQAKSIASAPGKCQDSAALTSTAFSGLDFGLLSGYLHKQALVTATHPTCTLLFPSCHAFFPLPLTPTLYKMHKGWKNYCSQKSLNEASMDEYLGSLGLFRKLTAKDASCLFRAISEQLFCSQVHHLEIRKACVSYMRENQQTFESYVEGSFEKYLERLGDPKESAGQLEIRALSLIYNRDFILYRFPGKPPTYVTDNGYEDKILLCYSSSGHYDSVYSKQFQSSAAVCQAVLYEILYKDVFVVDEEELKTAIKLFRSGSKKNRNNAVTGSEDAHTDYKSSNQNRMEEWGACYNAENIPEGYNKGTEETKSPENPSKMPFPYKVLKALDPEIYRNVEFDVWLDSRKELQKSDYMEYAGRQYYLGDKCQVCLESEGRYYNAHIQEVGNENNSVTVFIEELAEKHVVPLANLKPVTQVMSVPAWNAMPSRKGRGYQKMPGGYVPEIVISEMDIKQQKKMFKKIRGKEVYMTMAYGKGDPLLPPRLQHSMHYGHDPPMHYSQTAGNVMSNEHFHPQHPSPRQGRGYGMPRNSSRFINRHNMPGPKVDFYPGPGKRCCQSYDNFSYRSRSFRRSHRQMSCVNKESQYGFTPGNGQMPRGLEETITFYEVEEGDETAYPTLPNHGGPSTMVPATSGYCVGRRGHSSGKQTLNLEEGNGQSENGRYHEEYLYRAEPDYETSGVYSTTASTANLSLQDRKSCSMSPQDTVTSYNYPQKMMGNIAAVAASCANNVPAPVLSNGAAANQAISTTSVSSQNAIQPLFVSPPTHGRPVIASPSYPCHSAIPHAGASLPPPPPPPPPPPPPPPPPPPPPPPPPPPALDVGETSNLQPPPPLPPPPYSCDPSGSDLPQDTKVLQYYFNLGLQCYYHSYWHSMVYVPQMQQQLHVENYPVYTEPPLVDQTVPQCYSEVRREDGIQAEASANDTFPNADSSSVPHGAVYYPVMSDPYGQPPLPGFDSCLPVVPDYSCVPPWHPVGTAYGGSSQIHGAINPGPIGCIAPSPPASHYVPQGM
inactive: [2]; compound concentration: 50uM 0.393 | [2]; compound concentration: 200uM 0.533 | [3]; compound concentration: 50uM 0.284 | [3]; compound concentration: 200uM 0.203 | [4]; compound concentration: 50uM 0.0225 | [4]; compound concentration: 200uM 0.439 | [5]; compound concentration: 50uM 0.238 | [5]; compound concentration: 200uM -0.0439 | [6]; compound concentration: 50uM 0.11 | [6]; compound concentration: 200uM 0.324 | [7]; compound concentration: 0.78uM 0.19 | [7]; compound concentration: 1.56uM 0.107 | [7]; compound concentration: 3.13uM -0.625 | [7]; compound concentration: 6.25uM -0.155 | [7]; compound concentration: 12.5uM -0.336 | [7]; compound concentration: 25uM -0.19 | [7]; compound concentration: 50uM -0.356 | [7]; compound concentration: 100uM 0.221 | [7]; compound concentration: 200uM -0.15 | [8]; compound concentration: 0.78uM 0.187 | [8]; compound concentration: 1.56uM 0.128 | [8]; compound concentration: 3.13uM 0.146 | [8]; compound concentration: 6.25uM 0.328 | [8]; compound concentration: 12.5uM 0.0757 | [8]; compound concentration: 25uM -0.0189 | [8]; compound concentration: 50uM -0.26 | [8]; compound concentration: 100uM -0.0849 | [8]; compound concentration: 200uM 0.156 | [9]; compound concentration: 0.78uM 0.0472 | [9]; compound concentration: 1.56uM -0.48 | [9]; compound concentration: 3.13uM 0.0655 | [9]; compound concentration: 6.25uM -0.00893 | [9]; compound concentration: 12.5uM -0.0224 | [9]; compound concentration: 25uM 0.337 | [9]; compound concentration: 50uM -0.216 | [9]; compound concentration: 100uM 0.0146 | [9]; compound concentration: 200uM -0.203 | [10]; compound concentration: 50uM 0.0103 | [10]; compound concentration: 200uM 0.0355 | [11]; compound concentration: 50uM 0.0738 | [11]; compound concentration: 200uM 0.242 | [12]; compound concentration: 50uM 0.0661 | [12]; compound concentration: 200uM -0.148 | [13]; compound concentration: 50uM 0.469 | [13]; compound concentration: 200uM -0.522 | [14]; compound concentration: 50uM 0.171 | [14]; compound concentration: 200uM 0.0619 | [15]; compound concentration: 50uM 0.45 | [15]; compound concentration: 200uM 0.0354 | [16]; compound concentration: 50uM 0.162 | [16]; compound concentration: 200uM -0.285 | [17]; compound concentration: 50uM 0.247 | [17]; compound concentration: 200uM 0.454 | [18]; compound concentration: 50uM 0.157 | [18]; compound concentration: 200uM -0.117 | [19]; compound concentration: 50uM 0.493 | [19]; compound concentration: 200uM -0.0466 | [20]; compound concentration: 50uM 0.393 | [20]; compound concentration: 200uM 0.369 | [1]; compound concentration: 50uM -0.273 | [1]; compound concentration: 200uM 0.0789

UniProt Q5T2D3
Chain of UniProt Q5T2D3 (Q5T2D3 whole entry): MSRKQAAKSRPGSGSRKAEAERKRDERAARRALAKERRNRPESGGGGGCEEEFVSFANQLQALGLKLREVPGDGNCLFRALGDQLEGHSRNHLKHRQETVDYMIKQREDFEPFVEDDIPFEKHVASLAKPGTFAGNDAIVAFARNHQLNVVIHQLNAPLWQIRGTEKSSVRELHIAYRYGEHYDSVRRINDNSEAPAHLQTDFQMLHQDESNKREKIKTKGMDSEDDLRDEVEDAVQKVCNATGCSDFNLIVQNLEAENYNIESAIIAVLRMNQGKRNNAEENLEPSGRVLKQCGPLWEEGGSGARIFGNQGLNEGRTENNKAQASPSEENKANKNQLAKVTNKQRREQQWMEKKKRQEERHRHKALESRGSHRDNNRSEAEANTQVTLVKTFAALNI
inactive: [2]; compound concentration: 50uM -0.152 | [2]; compound concentration: 200uM -0.102 | [3]; compound concentration: 50uM -0.294 | [3]; compound concentration: 200uM -0.292 | [4]; compound concentration: 50uM -0.0797 | [4]; compound concentration: 200uM -0.274 | [5]; compound concentration: 50uM -0.136 | [5]; compound concentration: 200uM 0.135 | [6]; compound concentration: 50uM -0.0283 | [6]; compound concentration: 200uM -0.137 | [7]; compound concentration: 0.78uM -0.198 | [7]; compound concentration: 1.56uM -0.0928 | [7]; compound concentration: 3.13uM -0.11 | [7]; compound concentration: 6.25uM -0.192 | [7]; compound concentration: 12.5uM -0.113 | [7]; compound concentration: 25uM 0.0408 | [7]; compound concentration: 50uM -0.0723 | [7]; compound concentration: 100uM -0.0612 | [7]; compound concentration: 200uM -0.179 | [8]; compound concentration: 0.78uM -0.153 | [8]; compound concentration: 1.56uM -0.131 | [8]; compound concentration: 3.13uM -0.0877 | [8]; compound concentration: 6.25uM -0.0936 | [8]; compound concentration: 12.5uM -0.0592 | [8]; compound concentration: 25uM -0.125 | [8]; compound concentration: 50uM -0.234 | [8]; compound concentration: 100uM -0.0551 | [8]; compound concentration: 200uM -0.296 | [9]; compound concentration: 0.78uM -0.237 | [9]; compound concentration: 1.56uM -0.21 | [9]; compound concentration: 3.13uM -0.232 | [9]; compound concentration: 6.25uM -0.0509 | [9]; compound concentration: 12.5uM 0.00779 | [9]; compound concentration: 25uM -0.0485 | [9]; compound concentration: 50uM 0.0602 | [9]; compound concentration: 100uM 0.0541 | [9]; compound concentration: 200uM -0.193 | [10]; compound concentration: 50uM 0.0656 | [10]; compound concentration: 200uM -0.0849 | [11]; compound concentration: 50uM -0.315 | [11]; compound concentration: 200uM -0.497 | [12]; compound concentration: 50uM 0.00241 | [12]; compound concentration: 200uM -0.212 | [14]; compound concentration: 50uM -0.381 | [14]; compound concentration: 200uM -0.198 | [15]; compound concentration: 50uM -0.229 | [15]; compound concentration: 200uM 0.0599 | [16]; compound concentration: 50uM -0.157 | [16]; compound concentration: 200uM -0.202 | [17]; compound concentration: 50uM 0.0943 | [17]; compound concentration: 200uM -0.112 | [18]; compound concentration: 50uM 0.0194 | [18]; compound concentration: 200uM -0.186 | [19]; compound concentration: 50uM -0.173 | [19]; compound concentration: 200uM -0.329 | [20]; compound concentration: 50uM -0.0373 | [20]; compound concentration: 200uM 0.0195 | [1]; compound concentration: 50uM -0.0592 | [1]; compound concentration: 200uM -0.12
